This is part of a sample that, as a whole, favours compounds with a hit. Of some 83,000 tested, about 20% had one in any assay.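 Cells were grown in 96-well plates and exposed to the test compound at a single concentration for 48 hours; results are reported as percent growth, with values below 10 considered active.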 Unmarked numbers belong to inactive results. Calls of active or inactive are those of the source.

Results on 8 compounds are retold here after PubChem BioAssay (NCI).

Test systems include SK-MEL-2 melanoma; EKVX NSCLC; SN12C renal; UO-31 renal; TK-10 renal; ACHN renal; CAKI-1 renal; A498 renal; CCRF-CEM leukemia; MOLT-4 leukemia; SR leukemia; RPMI-8226 leukemia; OVCAR-8 ovarian; OVCAR-5 ovarian; OVCAR-4 ovarian; SK-OV-3 ovarian; IGROV1 ovarian; OVCAR-3 ovarian; HS 578T breast; NCI/ADR-RES ovarian.
Common to all, as to test: NCI-60 one-dose screen, 48 h (100 = growth as untreated, 0 = no growth, -100 = all killed)
Settings in all cases: 10 µM unless noted

In the case of `Fc1ccc(N2CC(Cn3c(C(F)(F)F)cc4c(Cl)ncnc43)C2)c(F)c1`, the growth with SK-MEL-2 melanoma is -78.1% (active); in the experiment with EKVX NSCLC it was 72.4%; in the experiment with SN12C renal, -29.1% (active); in the experiment on UO-31 renal it was -92% (active); in the experiment with TK-10 renal, 104%; with ACHN renal, 41.8%. In addition, the growth in the experiment with CAKI-1 renal is 71.7%; with A498 renal, 130%; in the experiment on CCRF-CEM leukemia it was -38.5% (active); with MOLT-4 leukemia it was -61.3% (active); in the experiment on SR leukemia, -60.9% (active); with RPMI-8226 leukemia, 24.2%. Besides, the growth was -87.6% (active) in the experiment with OVCAR-8 ovarian; 107% in the experiment on OVCAR-5 ovarian; -27.1% (active) in the experiment with OVCAR-4 ovarian; 100% in the experiment with SK-OV-3 ovarian; -95.7% (active) with IGROV1 ovarian; -66.2% (active) in the experiment on OVCAR-3 ovarian. The growth in the experiment on HS 578T breast is 55.1%; in the experiment on NCI/ADR-RES ovarian it was 11.4%.

With `COc1ccc2[nH]cc(-c3cc4nc(-c5cn(C)c6ncccc56)cc(N)n4n3)c2c1`, the growth in the experiment with SK-MEL-2 melanoma was 97.2%; with EKVX NSCLC, 55.1%; in the experiment on SN12C renal, 26.2%; in the experiment on UO-31 renal, 12.3%; with TK-10 renal, 78.1%; in the experiment on ACHN renal, 7.66% (active). Besides, the growth was -65.2% (active) in the experiment on CAKI-1 renal; 116% in the experiment with A498 renal; -34.3% (active) in the experiment on CCRF-CEM leukemia; -9.04% (active) in the experiment on MOLT-4 leukemia; -9.65% (active) in the experiment on SR leukemia; -33.4% (active) in the experiment with RPMI-8226 leukemia. For the same compound, the growth with OVCAR-8 ovarian is -40.6% (active); in the experiment on OVCAR-5 ovarian it was -17.6% (active); in the experiment with OVCAR-4 ovarian, -26.4% (active); in the experiment on SK-OV-3 ovarian, 103%; in the experiment with IGROV1 ovarian, -62.5% (active); in the experiment with OVCAR-3 ovarian, -57.6% (active). Besides, the growth with HS 578T breast was -10.3% (active); in the experiment on NCI/ADR-RES ovarian, -15.6% (active).

In the case of `Cc1nc2sccn2c1-c1nnc(SCC(C)C)o1`, the growth was 92.1% with SK-MEL-2 melanoma; 74.5% in the experiment on EKVX NSCLC; 88.4% with SN12C renal; 67.7% in the experiment on UO-31 renal; 127% in the experiment on TK-10 renal; 87.8% in the experiment with ACHN renal. In addition, the growth in the experiment with CAKI-1 renal was 76.7%; in the experiment with A498 renal, 98.5%; in the experiment on CCRF-CEM leukemia, 51.6%; in the experiment on MOLT-4 leukemia, 84.1%; with SR leukemia, 44.8%; with RPMI-8226 leukemia, 57.9%. The growth in the experiment with OVCAR-8 ovarian was 93.2%; with OVCAR-5 ovarian, 90.5%; in the experiment on OVCAR-4 ovarian, 86%; in the experiment with SK-OV-3 ovarian, 102%; in the experiment on IGROV1 ovarian, 89.4%; with OVCAR-3 ovarian, 104%. Further, the growth is 88.7% with HS 578T breast and 79% with NCI/ADR-RES ovarian.

As to `COc1cc(/C=N/NC(=O)c2ccc(OCc3nc4ccc(Cl)cc4[nH]3)cc2)cc(OC)c1OC`, the growth in the experiment with SK-MEL-2 melanoma was 74.5%; in the experiment on EKVX NSCLC, 33.3%; in the experiment with SN12C renal, 48.7%; with UO-31 renal, 45.5%; with TK-10 renal, 74.9%; in the experiment on ACHN renal it was 39.1%. For the same compound, the growth in the experiment on CAKI-1 renal was 40.5%; with A498 renal, 121%; in the experiment with CCRF-CEM leukemia, 3.83% (active); in the experiment on MOLT-4 leukemia, 12.1%; with SR leukemia it was 33%; in the experiment with RPMI-8226 leukemia, 2.76% (active). Further, the growth with OVCAR-8 ovarian was 34.5%; in the experiment with OVCAR-5 ovarian, 76.3%; in the experiment with OVCAR-4 ovarian, 67.1%; in the experiment with SK-OV-3 ovarian, 97.7%; with IGROV1 ovarian it was 43.1%; in the experiment on OVCAR-3 ovarian it was 55.7%. Further, the growth with HS 578T breast was 58.3%; with NCI/ADR-RES ovarian it was 80.6%.

Turning to `CC1CCc2c(sc3nc(SCC(=O)c4cccc(Br)c4)n(-c4ccccc4)c(=O)c23)C1` (stereo not given), the growth is 99.2% with SK-MEL-2 melanoma; 66.2% with EKVX NSCLC; 32.8% with SN12C renal; 16.6% in the experiment with UO-31 renal; -21.6% (active) with TK-10 renal; -60.6% (active) with ACHN renal. Also, the growth in the experiment on CAKI-1 renal was 6.39% (active); with A498 renal, 114%; with CCRF-CEM leukemia, 35.3%; with MOLT-4 leukemia it was 28.6%; in the experiment on SR leukemia, 22.3%; in the experiment on RPMI-8226 leukemia it was 58.8%. Besides, the growth with OVCAR-8 ovarian was 19.2%; in the experiment with OVCAR-5 ovarian it was 47.8%; with OVCAR-4 ovarian, 30.6%; in the experiment with SK-OV-3 ovarian, 58%; with IGROV1 ovarian it was 33.7%; in the experiment on OVCAR-3 ovarian it was 55.7%. The results for the growth in the experiment with HS 578T breast and in the experiment with NCI/ADR-RES ovarian were 57.7% and 35.2%, respectively.

`CN(C)c1nc(NCCNS(=O)(=O)c2ccc(C3=Nc4c(N)nc(N)nc4NC(c4ccc(C(F)(F)F)cc4)C3)cc2)nc(N2CCOCC2)n1` (stereo not given): the growth with SK-MEL-2 melanoma is 21.8%; in the experiment with EKVX NSCLC, 38.3%; in the experiment with SN12C renal, 48.1%; in the experiment on UO-31 renal, 74.1%; with TK-10 renal it was 68.9%; in the experiment with ACHN renal it was 77.3%. Also, the growth in the experiment on CAKI-1 renal is 37.1%; in the experiment on A498 renal, 94.8%; in the experiment on CCRF-CEM leukemia it was 21.8%; in the experiment with MOLT-4 leukemia, -5.12% (active); with SR leukemia, 3.12% (active); in the experiment with RPMI-8226 leukemia it was 34.8%. In addition, the growth is 43.2% with OVCAR-8 ovarian; 78% in the experiment on OVCAR-5 ovarian; 58% in the experiment with OVCAR-4 ovarian; 55.8% in the experiment with SK-OV-3 ovarian; 45.7% with IGROV1 ovarian; 58.2% in the experiment on OVCAR-3 ovarian. The growth was 40.7% in the experiment on HS 578T breast and 91.8% with NCI/ADR-RES ovarian.

In the case of `COc1ccc(NC(=O)NN2C(=O)c3ccccc3N(C)C2c2ccc(OC)cc2)cc1` (stereo not given), the growth is 95.3% in the experiment with SK-MEL-2 melanoma; 100% with EKVX NSCLC; 103% with SN12C renal; 75.3% in the experiment with UO-31 renal; 97.2% in the experiment with TK-10 renal; 106% in the experiment with ACHN renal. Besides, the growth in the experiment on CAKI-1 renal was 92.7%; in the experiment with A498 renal it was 108%; in the experiment with CCRF-CEM leukemia, 98.7%; in the experiment with MOLT-4 leukemia, 96.4%; with SR leukemia it was 88.4%; in the experiment with RPMI-8226 leukemia, 99.1%. Further, the growth with OVCAR-8 ovarian is 103%; with OVCAR-5 ovarian, 107%; in the experiment on OVCAR-4 ovarian it was 96.7%; with SK-OV-3 ovarian it was 101%; in the experiment on IGROV1 ovarian it was 108%; with OVCAR-3 ovarian, 89.8%. The growth was 101% in the experiment on HS 578T breast and 92.2% with NCI/ADR-RES ovarian.

On to `COc1ccc(-n2c(NC(=O)N3CCN(C)CC3)c(C#N)c3ccccc32)cc1`, for which the growth was 72.9% in the experiment on SK-MEL-2 melanoma; 12.3% in the experiment on EKVX NSCLC; 23% in the experiment with SN12C renal; -15.6% (active) in the experiment on UO-31 renal; 12.4% in the experiment on TK-10 renal; 21.9% with ACHN renal. Moreover, the growth with CAKI-1 renal was 15%; in the experiment with A498 renal it was 139%; in the experiment on CCRF-CEM leukemia, 60.5%; in the experiment on MOLT-4 leukemia, 43.9%; in the experiment on SR leukemia, 31.5%; with RPMI-8226 leukemia, 41.6%. In addition, the growth in the experiment with OVCAR-8 ovarian was 66.8%; in the experiment on OVCAR-5 ovarian it was 55.1%; in the experiment with OVCAR-4 ovarian, 43.3%; with SK-OV-3 ovarian it was 55%; in the experiment with IGROV1 ovarian, 34.2%; in the experiment with OVCAR-3 ovarian, 42.6%. The growth in the experiment with HS 578T breast was 27.3%; in the experiment on NCI/ADR-RES ovarian it was 59.5%.
